DT40 TDP1 no CPT – qHTS for Inhibitors of human tyrosyl-DNA phosphodiesterase 1 (TDP1): qHTS in cells in absence of CPT. DT40 Tdp1-/- hTDP1 cells, no CPT, ATP luminescence, 48 h. Potency, µM (series often up to 46.2 µM), most hits filed as inhibitors. actives 15% (n = 420,000). AID 686978, 2013; further: nearly all actives have a fitted effect of over 55% in size
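Chicken DT40 Tdp1-/- cells stably complemented with human TDP1 were seeded at 400 cells/well with DMSO in place of 20 nM camptothecin. After compound pinning, cells grew at least 48 hr at 37 °C; viability read by CellTiter-Glo luminescence.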
TDP1 cell CPT – DT40-hTDP1 cell growth loss with CPT. chicken DT40 Tdp1-/-;hTDP1 cells + 20 nM CPT, ATP luminescence, 48 h. Potency, µM (doses to about 46.2 µM), actives largely listed as inhibitors. actives 12% (n = 420,000). AID 686979; further: nearly all actives have a fitted effect of over 55% in size
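Cell growth measured by CellTiter-Glo luminescence after a minimum 48 h, 37 C compound exposure with 20 nM CPT in Tdp1-knockout DT40 cells stably expressing hTDP1, seeded 400/well; qHTS titration format.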
TDP1 inh – blocks human tyrosyl-DNA phosphodiesterase 1 | Q9NUW8 | recombinant TDP1, AlphaScreen DNA substrate cleavage | Potency, µM (doses to about 130 µM), usual class: inhibitors | actives 0.28% (n = 350,000) | AID 485290; further: nearly all actives have a fitted effect of over 40% in size
Target sequence (Q9NUW8 whole entry, looked up): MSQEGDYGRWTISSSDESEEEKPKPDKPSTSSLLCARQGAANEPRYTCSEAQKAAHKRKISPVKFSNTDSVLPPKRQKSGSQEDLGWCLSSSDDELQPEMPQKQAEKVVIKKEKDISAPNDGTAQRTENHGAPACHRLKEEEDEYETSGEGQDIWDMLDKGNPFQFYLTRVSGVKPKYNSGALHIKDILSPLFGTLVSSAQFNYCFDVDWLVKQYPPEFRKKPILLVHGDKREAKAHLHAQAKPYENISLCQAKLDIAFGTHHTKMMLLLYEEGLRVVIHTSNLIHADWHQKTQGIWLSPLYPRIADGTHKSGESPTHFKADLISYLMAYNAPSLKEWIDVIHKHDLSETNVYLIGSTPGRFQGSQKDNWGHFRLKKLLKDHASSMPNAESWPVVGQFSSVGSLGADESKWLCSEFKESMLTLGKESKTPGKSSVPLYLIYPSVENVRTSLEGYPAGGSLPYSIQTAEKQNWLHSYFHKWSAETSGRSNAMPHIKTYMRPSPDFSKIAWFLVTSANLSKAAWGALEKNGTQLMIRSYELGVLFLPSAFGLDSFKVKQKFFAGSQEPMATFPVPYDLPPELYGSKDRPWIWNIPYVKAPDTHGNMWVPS
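Compounds were preincubated with Tdp1 (1 nM final) for 15 min at room temperature before substrate (15 nM final) started a 5 min reaction; beads (10 ug/ml final) were then added for 10 min before AlphaScreen detection.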
ClpP mod – qHTS Assay for Activators of ClpP; ATP-dependent Clp protease proteolytic subunit (Bacillus subtilis (strain 168)), P80244; purified B. subtilis ClpP, FRET peptide cleavage, 20 min; Potency, µM (doses to about 57.5 µM); actives 1.9% (n = 340,000); active means well fitted falling curve with a large enough effect; inconclusive means small, poorly fitted or top-dose-only effect; inactive means no such curve, though single readings can be large or run the other way; further: the source files actives as falling curves though it sought activators and does not explain the sign; nearly all actives have a fitted effect of over 65% in size
Target sequence (P80244 whole entry, looked up): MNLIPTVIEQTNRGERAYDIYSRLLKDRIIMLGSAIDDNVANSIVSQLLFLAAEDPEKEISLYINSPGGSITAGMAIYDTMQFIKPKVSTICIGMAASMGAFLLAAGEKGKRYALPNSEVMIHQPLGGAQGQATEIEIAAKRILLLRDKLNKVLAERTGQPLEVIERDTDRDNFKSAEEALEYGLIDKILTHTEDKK
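FRET quenching reversal measured ClpP activation: 10 microg/mL B. subtilis ClpP at pH 8 with the FRET-FV decapeptide, read at 430 nm after 320 nm excitation. The 20-min minus 0-min signal was scaled between DMSO/no-enzyme wells and ADEP (5.8 microM final).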
Large screens that a line does not name were inactive; ! = not active in a repeat. A selection: hits, their analogues and other compounds. The true share with any hit is near 17%. Unless noted, the call rests on the fitted dose curve; in most records, active means well fitted curve in the direction sought with a large enough effect; inconclusive means small, poorly fitted or top-dose-only effect, or another doubt; inactive means no such curve, though single readings can be large; an effect the other way counts as inactive or inconclusive.

OC[C@]1(O)OC[C@@H](O)[C@H](O)[C@@H]1O	none (no result: TDP1 inh, ClpP mod)
CS(=O)(=O)c1nc(-c2ccccc2)c(-c2ccccc2)[nH]1	ClpP mod inconclusive
CCn1cc(/C=N/N=C2\CCC3C4CCc5cc(O)ccc5C4CC[C@]23C)c(C)n1 (stereo partly specified)	DT40 TDP1 no CPT 20.6µM, TDP1 cell CPT 16.4µM
O=c1cc(-c2cccc(O)c2)oc2cccc(O)c12	none (no result: ClpP mod)
Cc1cc(C(=O)CSc2cccc[n+]2[O-])c(C)n1-c1ccc(Br)cc1	none (no result: DT40 TDP1 no CPT, TDP1 cell CPT, ClpP mod)
O=C(/C=C/c1c(Cl)cccc1Cl)Nc1ccncc1	DT40 TDP1 no CPT 21µM, TDP1 cell CPT inconclusive
O=C1Nc2ccccc2Cc2ccccc21	DT40 TDP1 no CPT inconclusive (no result: TDP1 inh)
Cc1ccc(NC(=O)C(c2ccccc2)N2Cc3ccccc3C2=O)cc1Cl (stereo unspecified)	TDP1 cell CPT inconclusive
Cc1cc(-c2csc3nc[nH]c(=S)c23)cc(C)c1C	DT40 TDP1 no CPT 5.17µM, TDP1 cell CPT 5.8µM (no result: TDP1 inh, ClpP mod)
CN(C[C@H](Cc1ccccc1)N(CCN(CCc1ccccc1)N=O)N=O)N=O	DT40 TDP1 no CPT inconclusive, TDP1 cell CPT inconclusive
COc1ccc(S(=O)(=O)N2c3ccccc3OCC2c2ccccc2)cc1 (stereo unspecified)	DT40 TDP1 no CPT 23µM, TDP1 cell CPT 18µM
O=C1/C(=C/C=C/c2ccccc2)Oc2c1ccc(O)c2CN1CCN(CCO)CC1	DT40 TDP1 no CPT inconclusive, TDP1 cell CPT inconclusive (no result: TDP1 inh)
CCc1c(C)[nH]c2c1C(=O)[C@H](CN1CCOCC1)CC2	none (no result: DT40 TDP1 no CPT, TDP1 cell CPT, ClpP mod)
Cc1ccc(-c2nnnn2-c2ccc(C)cc2)cc1	DT40 TDP1 no CPT inconclusive, TDP1 cell CPT inconclusive (no result: ClpP mod)
O=C1c2ccccc2NC(c2ccccn2)N1c1ccccc1F (stereo unspecified)	ClpP mod 32µM
CC(C)(C)OC(=O)NCc1ccc(NC(=O)c2nc[nH]c2C(=O)NCCCCNC(=O)c2[nH]cnc2C(=O)Nc2ccc(CNC(=O)OC(C)(C)C)cc2)cc1	DT40 TDP1 no CPT 2.91µM, TDP1 cell CPT 4.11µM
CCOC(=O)CCSc1nc(-c2ccc3c(c2)OCO3)cc(C(F)(F)F)c1C#N	DT40 TDP1 no CPT inconclusive
COc1ccc(NC(=O)CN(C)C(=O)C2(c3ccccc3)CCCC2)cc1	DT40 TDP1 no CPT inconclusive, TDP1 cell CPT inconclusive (no result: ClpP mod)
O=S(=O)(NCC1CCCO1)c1ccc(-c2ccc(Cl)cc2)cc1 (stereo unspecified)	DT40 TDP1 no CPT 13µM, TDP1 cell CPT 11.6µM (no result: ClpP mod)
COc1ccc(-c2cn3cccnc3n2)cc1NC(=O)COc1ccccc1	DT40 TDP1 no CPT 13µM, TDP1 cell CPT 21µM
O=C(CSc1ncnc2sc3c(c12)CCCC3)c1ccccc1	DT40 TDP1 no CPT inconclusive, TDP1 cell CPT 29µM, TDP1 inh inconclusive
Cc1cccc(OCCC(=O)Nc2ccc(C)c(S(=O)(=O)N3CCOCC3)c2)c1	DT40 TDP1 no CPT inconclusive, TDP1 cell CPT inconclusive
Cc1cc(C)cc(-n2nnc(-c3nc(-c4ccccc4F)no3)c2C)c1	DT40 TDP1 no CPT inconclusive, TDP1 cell CPT inconclusive
CCCN(S(=O)(=O)c1ccccc1F)S(=O)(=O)c1ccccc1Br	DT40 TDP1 no CPT inconclusive, TDP1 cell CPT inconclusive, TDP1 inh 89µM (no result: ClpP mod)
O=Cc1cc(OCc2ccccc2)ccc1[B-](F)(F)F	DT40 TDP1 no CPT 2.1µM, TDP1 cell CPT 1.3µM, ClpP mod inconclusive (no result: TDP1 inh)
COC(=O)c1cc(NC(=O)Cn2ncc3c([nH]c4ccccc43)c2=O)cc(C(=O)OC)c1	none
O=c1[nH]c2ccccc2nc1NCCN1CCOCC1	ClpP mod 31.6µM
CCCCCCCCCCC(C)=O	none (no result: DT40 TDP1 no CPT, TDP1 cell CPT, ClpP mod)
Cc1ccc(Cl)cc1N1CCN(C(=O)c2cc(S(=O)(=O)N3CCCCC3)cn2C)CC1	DT40 TDP1 no CPT 20.6µM, TDP1 cell CPT 13µM
COc1ccc2c(CNCc3ccc(Cl)cc3)c(C(=O)O)n(Cc3ccccc3C)c2c1	DT40 TDP1 no CPT 1.2µM, TDP1 cell CPT 2.3µM
CC(=O)Nc1ccc(NC(=O)c2csc([C@@H]3C[C@H](O)[C@@H](CO)O3)n2)cc1	none (no result: TDP1 inh)
C=C1/C=C(\C)[C@](C)(O)C[C@H](O)CC(=O)[C@H](O)[C@@H](O)[C@H](C)C[C@H](C)OC(=O)/C(C)=C/CC/C=C/[C@@H]2O[C@H]2C[C@H](C)C1	none (no result: DT40 TDP1 no CPT, TDP1 cell CPT, ClpP mod)
O=C(CC1SC(=O)N(c2ccccc2)C1=O)Nc1ccc(Br)cc1 (stereo unspecified)	DT40 TDP1 no CPT 5.8µM, TDP1 cell CPT 2.59µM
COc1ccc(-c2csc3ncnc(Sc4nnnn4C)c23)cc1	none (no result: DT40 TDP1 no CPT, TDP1 cell CPT, ClpP mod)
COc1cc2c(cc1OC)[C@@H](NC(=O)CCc1ccccc1)[C@H](OCc1ccccc1)C2	DT40 TDP1 no CPT inconclusive, TDP1 cell CPT 10µM
COc1ccc(C2=NN(C(N)=S)C(c3ccco3)C2)cc1 (stereo unspecified)	TDP1 cell CPT inconclusive
Cc1ccc2c(CNCc3ccc(C)o3)c(C(=O)O)n(Cc3ccccc3C)c2c1	DT40 TDP1 no CPT inconclusive, TDP1 cell CPT inconclusive
CCOc1ccc(S(=O)(=O)Nc2cc3c(C(=O)OCc4ccccc4)c(C)oc3c3ccccc23)cc1	DT40 TDP1 no CPT 29µM, TDP1 cell CPT 12µM (no result: TDP1 inh)
Cc1ccc(-c2nnc(CN3CCCCC3C)o2)cc1 (stereo unspecified)	none (no result: TDP1 inh)
O=C(COC(=O)c1ccc(OC(F)F)cc1)NCC1CCCO1 (stereo unspecified)	none (no result: TDP1 inh)
O=C(CCl)N(CCCNC(=O)C(F)(F)F)c1ccc([N+](=O)[O-])cc1	DT40 TDP1 no CPT 6.5µM, TDP1 cell CPT 2.6µM (no result: ClpP mod)
O=C1[C@@H]2[C@@H]3C[C@@H]([C@H]4ON=C(c5ccc(Cl)cc5)[C@@H]34)[C@@H]2C(=O)N1C1CCCCC1	DT40 TDP1 no CPT 9.2µM, TDP1 cell CPT 16.4µM
CCOC(=O)c1cc(-c2ccc(OC)cc2)n(CCC(=O)Nc2cccc(C)c2C)c1C	DT40 TDP1 no CPT inconclusive
CN1CCC(=C2c3ccccc3C=Cc3ccccc32)CC1	DT40 TDP1 no CPT 27µM!, TDP1 cell CPT 30µM!
Cc1nc(C)c(C(=O)Nc2ccc(Oc3ccccc3)cc2)o1	DT40 TDP1 no CPT 15µM, TDP1 cell CPT inconclusive
CC1Cc2cc(S(=O)(=O)NCCc3ccccc3)ccc2N1C(=O)C1CC1 (stereo unspecified)	DT40 TDP1 no CPT 14.6µM, TDP1 cell CPT 14.6µM
Cc1ccc(/C=N\NC(=O)COc2ccc(C)cc2[N+](=O)[O-])cc1	DT40 TDP1 no CPT inconclusive, TDP1 cell CPT inconclusive (no result: ClpP mod)
COc1cc(OC)c(Nc2nc3ccccc3nc2-n2nc(C)cc2C)cc1Cl	DT40 TDP1 no CPT inconclusive
Cc1ccc(OC(=O)CSc2nnc(-c3cccs3)o2)c(C)c1	none
Cc1nc(N2CCN(c3ccccn3)CC2)c2c(C)c(C(=O)Nc3ccccc3F)sc2n1	DT40 TDP1 no CPT 16.4µM, TDP1 cell CPT inconclusive (no result: ClpP mod)
O=C(NC(=S)Nc1ccc(Oc2ccc(Cl)cc2)cc1)c1ccccc1	DT40 TDP1 no CPT 21µM, TDP1 cell CPT inconclusive

Screening results: PubChem BioAssay, National Center for Advancing Translational Sciences (NCATS)
